# From publication PMC7862700, “An all-to-all approach to the identification of sequence-specific readers for epigenetic DNA modifications on cytosine”
# What was measured:
# Assay in all cases: DAPPL (digital affinity profiling via proximity ligation, sequencing); 10 mM Tris-HCl pH 7.5, 50 mM NaCl, 1 mM DTT, 4% glycerol, room temperature, 30 min; GST-TFs on glutathione beads, 16-mer random dsDNA library, 0.1% formaldehyde crosslink after washing; high values mean tight binding
# Conditions in all cases: protein: recombinant; tags: N-terminal GST; dsDNA, one strand shown
# FLI1 = molecular target: T1, FLI1 (Homo sapiens, UniProt Q01543 1-452)
# T1 sequence: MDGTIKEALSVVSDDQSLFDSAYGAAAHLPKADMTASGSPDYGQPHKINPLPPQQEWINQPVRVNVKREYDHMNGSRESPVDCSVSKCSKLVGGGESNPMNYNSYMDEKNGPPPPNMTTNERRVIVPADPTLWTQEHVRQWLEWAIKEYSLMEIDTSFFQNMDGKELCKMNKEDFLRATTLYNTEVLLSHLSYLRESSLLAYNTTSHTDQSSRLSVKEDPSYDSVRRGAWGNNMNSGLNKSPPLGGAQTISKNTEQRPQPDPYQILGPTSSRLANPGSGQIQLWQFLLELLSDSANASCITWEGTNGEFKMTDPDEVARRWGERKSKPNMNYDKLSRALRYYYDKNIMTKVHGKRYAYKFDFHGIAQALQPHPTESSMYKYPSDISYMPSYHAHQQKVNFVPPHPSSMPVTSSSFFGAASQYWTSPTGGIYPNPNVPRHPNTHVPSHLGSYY
# Method in brief: (§1)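 Binding signal is each hexamer's read frequency for a factor divided by its frequency in the tag-only sample. The factors were GST-fused human transcription factors from yeast, captured on glutathione beads, DNA-barcoded and pooled with that sample. Pools were incubated with 200 nmole of a random double-stranded 16-mer DNA library in Tris/NaCl/DTT/glycerol buffer at room temperature for 30 min, then washed, crosslinked with 0.1% formaldehyde, proximity-ligated with BsaI/T4 ligase (1 h, 37 °C), PCR-amplified and sequenced on an Illumina NextSeq500.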
# ELK1 = molecular target: T2, ELK1 (Homo sapiens, UniProt P19419 1-428)
# T2 sequence: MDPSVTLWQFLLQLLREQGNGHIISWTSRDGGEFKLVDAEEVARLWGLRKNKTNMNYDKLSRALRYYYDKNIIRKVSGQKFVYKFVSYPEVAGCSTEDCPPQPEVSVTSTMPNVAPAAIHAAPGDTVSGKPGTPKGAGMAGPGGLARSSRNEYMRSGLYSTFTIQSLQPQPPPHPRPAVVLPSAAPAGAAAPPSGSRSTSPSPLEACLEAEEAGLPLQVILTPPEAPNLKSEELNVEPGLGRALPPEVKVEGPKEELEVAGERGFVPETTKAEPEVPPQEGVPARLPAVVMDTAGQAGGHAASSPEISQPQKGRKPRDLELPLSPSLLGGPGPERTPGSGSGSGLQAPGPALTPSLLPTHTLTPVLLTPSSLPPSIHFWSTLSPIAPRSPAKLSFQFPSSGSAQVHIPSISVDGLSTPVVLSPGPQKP
# Method in brief: as §1
# GABPA = molecular target: T3, GABPA (Homo sapiens, UniProt Q06546 1-454)
# T3 sequence: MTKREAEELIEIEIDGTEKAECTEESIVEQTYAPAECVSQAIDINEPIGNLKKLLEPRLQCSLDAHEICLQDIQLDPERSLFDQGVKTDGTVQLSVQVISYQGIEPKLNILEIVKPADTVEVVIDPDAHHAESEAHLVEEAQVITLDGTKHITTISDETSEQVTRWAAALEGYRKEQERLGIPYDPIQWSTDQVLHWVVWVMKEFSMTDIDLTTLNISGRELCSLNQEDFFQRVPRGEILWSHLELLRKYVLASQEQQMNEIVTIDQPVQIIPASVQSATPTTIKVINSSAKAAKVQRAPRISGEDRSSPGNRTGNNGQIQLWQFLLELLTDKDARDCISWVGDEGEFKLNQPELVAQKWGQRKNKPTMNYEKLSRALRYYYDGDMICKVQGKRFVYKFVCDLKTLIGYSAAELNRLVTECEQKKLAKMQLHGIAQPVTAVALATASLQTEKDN
# Method in brief: as §1
# ERG = molecular target: T4, ERG (Homo sapiens, UniProt P11308 1-479)
# T4 sequence: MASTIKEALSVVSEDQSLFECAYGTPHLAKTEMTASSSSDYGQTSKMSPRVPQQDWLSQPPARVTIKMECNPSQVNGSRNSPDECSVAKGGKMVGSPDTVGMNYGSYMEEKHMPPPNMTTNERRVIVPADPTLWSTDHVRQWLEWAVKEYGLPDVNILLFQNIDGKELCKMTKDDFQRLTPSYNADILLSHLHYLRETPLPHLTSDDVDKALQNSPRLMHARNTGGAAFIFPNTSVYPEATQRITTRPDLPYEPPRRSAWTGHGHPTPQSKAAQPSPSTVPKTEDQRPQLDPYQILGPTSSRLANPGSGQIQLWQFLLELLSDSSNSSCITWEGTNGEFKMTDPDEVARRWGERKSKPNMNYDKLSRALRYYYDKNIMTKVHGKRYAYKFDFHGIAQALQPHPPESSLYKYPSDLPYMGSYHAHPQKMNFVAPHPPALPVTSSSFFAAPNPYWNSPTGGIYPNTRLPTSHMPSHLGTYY
# Method in brief: as §1
# ELF1 = ELF1 (Homo sapiens, UniProt P32519 1-619)
# Method in brief: as §1
# EHF = molecular target: T5, EHF (Homo sapiens, UniProt Q9NZC4 1-300)
# T5 sequence: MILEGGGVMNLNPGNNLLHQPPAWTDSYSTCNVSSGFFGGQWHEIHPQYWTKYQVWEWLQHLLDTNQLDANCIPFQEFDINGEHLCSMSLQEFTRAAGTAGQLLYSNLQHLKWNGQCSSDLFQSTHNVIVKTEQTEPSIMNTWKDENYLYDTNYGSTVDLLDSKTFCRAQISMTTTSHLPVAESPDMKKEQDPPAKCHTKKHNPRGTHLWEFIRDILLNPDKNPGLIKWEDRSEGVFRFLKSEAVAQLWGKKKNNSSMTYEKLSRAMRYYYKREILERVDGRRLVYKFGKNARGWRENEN
# Method in brief: as §1
# SPI1 = SPI1 (Homo sapiens, UniProt P17947 1-270)
# Method in brief: as §1
# SPIB = SPIB (Homo sapiens, UniProt Q01892 1-262)
# Method in brief: as §1
# FEV = molecular target: T6, FEV (Homo sapiens, UniProt Q99581 1-238)
# T6 sequence: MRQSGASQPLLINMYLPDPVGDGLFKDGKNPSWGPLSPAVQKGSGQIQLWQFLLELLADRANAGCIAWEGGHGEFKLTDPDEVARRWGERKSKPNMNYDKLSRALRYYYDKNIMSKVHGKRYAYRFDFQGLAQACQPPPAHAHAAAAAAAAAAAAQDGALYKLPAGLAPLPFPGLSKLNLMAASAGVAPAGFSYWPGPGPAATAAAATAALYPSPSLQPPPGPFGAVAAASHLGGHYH
# Method in brief: as §1
# ETV5 = ETV5 (Homo sapiens, UniProt P41161 1-510)
# Method in brief: as §1
# ETV5, sequence (P41161 whole entry): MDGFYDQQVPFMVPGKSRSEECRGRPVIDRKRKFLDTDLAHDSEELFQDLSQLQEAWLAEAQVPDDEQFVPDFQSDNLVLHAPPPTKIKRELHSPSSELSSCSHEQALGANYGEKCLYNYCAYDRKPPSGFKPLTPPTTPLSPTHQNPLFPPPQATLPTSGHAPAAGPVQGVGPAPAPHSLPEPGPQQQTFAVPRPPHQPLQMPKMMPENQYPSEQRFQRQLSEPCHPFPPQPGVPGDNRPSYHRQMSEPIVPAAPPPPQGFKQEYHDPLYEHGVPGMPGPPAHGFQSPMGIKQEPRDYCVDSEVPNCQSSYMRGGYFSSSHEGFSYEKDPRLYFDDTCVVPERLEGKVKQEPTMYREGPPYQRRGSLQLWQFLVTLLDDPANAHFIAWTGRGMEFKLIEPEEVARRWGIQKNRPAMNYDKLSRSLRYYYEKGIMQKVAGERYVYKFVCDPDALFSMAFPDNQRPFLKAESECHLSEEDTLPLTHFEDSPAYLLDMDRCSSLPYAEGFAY
# ELF1, sequence (P32519 whole entry): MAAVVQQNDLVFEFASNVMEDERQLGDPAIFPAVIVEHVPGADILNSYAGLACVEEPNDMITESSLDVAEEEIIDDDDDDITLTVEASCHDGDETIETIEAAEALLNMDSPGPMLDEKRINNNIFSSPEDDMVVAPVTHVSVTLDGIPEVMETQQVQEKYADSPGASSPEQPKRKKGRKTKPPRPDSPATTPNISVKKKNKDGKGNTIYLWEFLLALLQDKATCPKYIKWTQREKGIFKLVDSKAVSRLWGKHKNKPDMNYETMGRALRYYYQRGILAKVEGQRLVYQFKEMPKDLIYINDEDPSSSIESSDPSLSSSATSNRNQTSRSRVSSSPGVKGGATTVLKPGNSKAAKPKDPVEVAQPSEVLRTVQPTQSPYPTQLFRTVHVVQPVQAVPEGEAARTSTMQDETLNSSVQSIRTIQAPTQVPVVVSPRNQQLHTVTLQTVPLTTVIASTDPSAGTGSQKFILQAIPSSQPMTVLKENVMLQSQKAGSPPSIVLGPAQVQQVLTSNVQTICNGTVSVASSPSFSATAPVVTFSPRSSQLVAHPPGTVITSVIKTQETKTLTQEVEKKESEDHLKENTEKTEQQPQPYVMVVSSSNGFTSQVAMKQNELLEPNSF
# SPIB, sequence (Q01892 whole entry): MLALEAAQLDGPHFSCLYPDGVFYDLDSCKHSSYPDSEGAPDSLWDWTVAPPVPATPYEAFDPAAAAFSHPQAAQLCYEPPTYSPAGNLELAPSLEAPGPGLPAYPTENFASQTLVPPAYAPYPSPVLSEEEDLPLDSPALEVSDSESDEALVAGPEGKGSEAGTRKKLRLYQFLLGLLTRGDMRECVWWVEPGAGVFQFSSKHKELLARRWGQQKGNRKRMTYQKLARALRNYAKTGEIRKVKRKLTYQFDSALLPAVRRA
sequence,measurement,setting,value
GTACCC,binding signal,FLI1,"1.08 fold enrichment (6-mer frequency, TF over GST control)"
same,binding signal,ELK1,"1.05 fold enrichment (6-mer frequency, TF over GST control)"
same,binding signal,GABPA,"1.07 fold enrichment (6-mer frequency, TF over GST control)"
same,binding signal,ERG,"1.05 fold enrichment (6-mer frequency, TF over GST control)"
same,binding signal,ELF1,"1.12 fold enrichment (6-mer frequency, TF over GST control)"
same,binding signal,EHF,"1.16 fold enrichment (6-mer frequency, TF over GST control)"
same,binding signal,SPI1,"1.16 fold enrichment (6-mer frequency, TF over GST control)"
same,binding signal,SPIB,"1.07 fold enrichment (6-mer frequency, TF over GST control)"
same,binding signal,FEV,"1.05 fold enrichment (6-mer frequency, TF over GST control)"
same,binding signal,ETV5,"1.17 fold enrichment (6-mer frequency, TF over GST control)"
